Measured values taken from PubChem BioAssay.

Assay: osmotic lysis modulators in infected erythrocytes, primary screen, PSAC antagonist project, cell-based, P. falciparum Indochina, OD700, 3 h (AID 1156)
Conditions: higher = more signal, called active from +8 up or from −8 down

z-score, inactive:
O=C1[C@H]2[C@H]3[C@H](O)[C@H](O)CC(=NOC[C@@H](O)COCc4ccco4)[C@H]3CC[C@H]2C(=O)N1Cc1ccccc1 -0.409
COc1cccc([C@H]2Oc3ccc(OC)cc3C(=NOC[C@@H](O)[C@H]3O[C@@H]4OC(C)(C)O[C@@H]4[C@H]3O)[C@@H]2O)c1 -0.128
Cn1c(=O)n2n(c1=O)[C@H]1[C@H](O)[C@@H]3O[C@@H]3C(=NOCc3ccccc3)[C@H]1CC2 -0.432

Assay: PSAC antagonists in infected red cells, primary screen, cell-based, P. falciparum Indochina, OD700, 18 h (AID 1157)
Conditions: P. falciparum Indochina infected erythrocytes, osmotic lysis OD700, 18 h; higher = more signal, called active from +8 up or from −8 down

z-score, inactive:
CCOC(=O)[C@H](CC(C)C)NC(=O)CCC1CC(OC(=O)NCc2cccc3ccccc23)CC2(CCCC(COC(=O)NCCC(C)C)O2)O1 (stereo not given in full) 0.78
CCOC(=O)[C@H](CC(C)C)NC(=O)CCC1CC(OC(=O)NCc2cccc3ccccc23)CC2(CCCC(COC(=O)NCC3CCCCC3)O2)O1 (stereo not given in full) -1.35
CCC=CCCC(OC(=O)c1ccc(Br)cc1)C1=CCCCC1=O (stereo not given) -0.366
Cc1cc2c(nc1C)CCCCN2CC(C)ON=C[C@@H](C)[C@H](OCc1ccccc1)C(C)C (stereo not given in full) 0.171
CCOC(=O)[C@H](Cc1ccccc1)NC(=O)CCC1CC(OC(=O)NCc2cccc3ccccc23)CC2(CCCC(COC(=O)NCCC(C)C)O2)O1 (stereo not given in full) -0.492
Cc1ccc(S(=O)(=O)n2c3ccccc3c3nnc(C(=O)c4ccccc4)nc32)cc1 0.421
COC(=O)NCC=Cc1nc(CCCO)co1 -0.145
Cc1ccc(S(=O)(=O)N[C@H]2COC(=O)CC=C[C@H](C)[C@@H](NS(=O)(=O)c3ccc(C)cc3)COC(=O)CC=C[C@@H]2C)cc1 0.441
O=C1[C@H]2[C@H]3[C@H](O)[C@H](O)CC(=NOCc4ccccc4)[C@@H]3CC[C@H]2C(=O)N1C[C@@H]1CCCO1 0.305
CCCCC#C[C@@H]1C=C[C@H](OC(C)=O)[C@@H](COC(C)=O)O1 -0.0473
Cc1cc2c(nc1C)CCCN2CC(O)CN1CCCc2nc(C)c(C)cc21 -0.0697
C#CCCCON=C1C[C@@H](O)[C@@H](O)[C@@H]2[C@@H]3C(=O)N(CC)C(=O)[C@@H]3CC[C@@H]12 -0.0637
CCOC(=O)CCN1C(=O)[C@H]2[C@H]3[C@H](O)[C@H](O)CC(=NNC(=O)OCc4ccccc4)[C@@H]3CC[C@H]2C1=O -0.0393
CC(C)(C)N1C(=O)[C@H]2[C@H]3[C@H](O)[C@H](O)CC(=NOCc4ccccc4)[C@H]3CC[C@H]2C1=O 0.133
C[C@H]1COC(=O)[C@@H]2CCCN2C(=O)[C@@H](C)COC(=O)[C@H](Cc2ccccc2)NC1=O 0.22
O=C1[C@H]2[C@H]3[C@H](O)[C@H](O)CC(=NO[C@@H]4O[C@H](CO)[C@@H](O)[C@H](O)[C@H]4O)[C@H]3CC[C@H]2C(=O)N1c1cccc(Oc2ccccc2)c1 0.207
CC(C)=CCCC(C)=CCON=C1C[C@@H](O)[C@@H](O)[C@@H]2[C@@H]3C(=O)N(Cc4ccccc4)C(=O)[C@@H]3CC[C@H]12 -0.748
CC(C)(C)N1C(=O)[C@H]2[C@H]3[C@H](O)[C@H](O)CC(=O)[C@H]3CC[C@H]2C1=O 0.183
COc1ccc(O[C@H]2C=C[C@@H](c3ccccc3)O[C@@H]2COC(=O)CCC(C)=NO[C@@H]2O[C@H](COC(C)=O)[C@@H](OC(C)=O)[C@H](OC(C)=O)[C@H]2OC(C)=O)cc1 0.539
COc1ccc(COC(=O)NN=C2C[C@@H](O)[C@@H](O)[C@@H]3[C@@H]4C(=O)N(Cc5ccccc5)C(=O)[C@@H]4CC[C@H]23)cc1 -1.17
COc1cc(O)c(C(=O)C=Cc2ccc3c(c2)OCO3)c(OC)c1 0.885
C#CCCCON=C1C[C@@H](O)[C@@H](O)[C@@H]2[C@@H]3C(=O)N(C(C)(C)C)C(=O)[C@@H]3CC[C@H]12 0.204
O=C(NN=C1C[C@@H](O)[C@@H](O)[C@@H]2[C@@H]3C(=O)N(C[C@@H]4CCCO4)C(=O)[C@@H]3CC[C@H]12)OCc1ccccc1 0.404
COc1cccc([C@H]2Oc3ccc(OC)cc3C(=NO[C@@H](C)c3cn([C@H](CO)Cc4ccccc4)nn3)[C@@H]2O)c1 0.611
O=C1[C@H]2[C@H]3[C@H](O)[C@H](O)CC(=NOCc4ccccc4)[C@H]3CC[C@H]2C(=O)N1Cc1ccc2c(c1)OCO2 0.599
CC(C)CON=C1C[C@@H](O)[C@@H](O)[C@@H]2[C@@H]3C(=O)N(C4CCCCC4)C(=O)[C@@H]3CC[C@H]12 0.0575
CC(C)(C)N1C(=O)[C@H]2[C@H]3[C@H](O)[C@H](O)CC(=NO[C@@H]4O[C@H](CO)[C@@H](O)[C@H](O)[C@H]4O)[C@H]3CC[C@H]2C1=O 1.24
COC(=O)[C@H](C)NC(=O)CCC1CC(OC(=O)NCCc2ccc(F)cc2)CC2(CCCC(COC(=O)NCCC(C)C)O2)O1 (stereo not given in full) 0.266
CC(=O)Nc1ccc([C@@H]2N[C@H](C(=O)O)CC[C@H]2C)cc1 -0.267
COc1ccc(O[C@H]2C=C[C@@H](c3ccccc3)O[C@@H]2CON=C(C)C)cc1 0.196
CO[C@H]1COC(=O)[C@@H](Cc2ccccc2)NC(=O)[C@@H](C)COC(=O)CCC[C@@H]1C -2.21
CCOC(=O)NN=C1C[C@@H](O)[C@@H](O)[C@@H]2[C@@H]3C(=O)N([C@@H](C)c4ccccc4)C(=O)[C@@H]3CC[C@H]12 0.378
CO[C@H]1COC(=O)CCC[C@@H](C)[C@H](OC)COC(=O)[C@@H]2CCCN2C(=O)CC=C[C@@H]1C -0.939
COc1cccc([C@H]2Oc3ccc(OC)cc3C(=NOC(C)CN3CCCCc4nc(C)c(C)cc43)[C@@H]2O)c1 (stereo not given in full) 0.342
O=C1[C@H]2[C@H]3[C@H](O)[C@H](O)CC(=NOC[C@@H](O)COCc4ccco4)[C@H]3CC[C@H]2C(=O)N1Cc1ccccc1 -1.53
COc1cccc([C@H]2Oc3ccc(OC)cc3C(=NOC[C@@H](O)[C@H]3O[C@@H]4OC(C)(C)O[C@@H]4[C@H]3O)[C@@H]2O)c1 0.537
Cn1c(=O)n2n(c1=O)[C@H]1[C@H](O)[C@@H]3O[C@@H]3C(=NOCc3ccccc3)[C@H]1CC2 0.206
